For assay [1], the target named is Cellular tumor antigen p53 (Homo sapiens) (UniProt P04637). Kind of assay: Primary qHTS for small molecule compounds that upregulate eGFP-tagged delta133p53alpha (in N-terminal) cells. (AID 2060322). Also: nearly all actives have a fitted effect of over 75% in size. Also: potency is read from the fitted curve at half-maximal effect. Conditions: NCI-H358 eGFP-delta133p53alpha fluorescence, 24 h; activation: stronger effect = higher value. The essentials:
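NCI-H358 cells pre-induced 24 h with 10 ng/ml doxycycline to express N-terminal eGFP-delta133p53alpha, then dosed 24 h at 37C without doxycycline; fixed, Hoechst-stained, GFP intensity by laser scanning cytometry, normalized to DMSO (0%) and 57.5 uM 5-azacytidine (100%).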
In general terms: qHTS replaces the single test concentration by a dilution series.

The target in assay [2] is Aldehyde dehydrogenase, mitochondrial (Homo sapiens) (UniProt P05091). Kind of assay: qHTS for Inhibitors of the Aldehyde Dehydrogenase Family (ALDH2) Primary screen (AID 2061308). Also: nearly all actives have a fitted effect of over 55% in size. As to conditions: ALDH2 enzyme inhibition qHTS, 1536-well; series mostly up to 56 µM.

Each structure is given as a SMILES string. Results filed as inconclusive are left out. Entries that show only a call come without a potency. Unmarked numbers belong to inactive results. Active and inactive are the calls of the source. Calls follow the shape of the dose curve; as a rule, active = well fitted curve in the direction sought with a large enough effect; inconclusive = small, poorly fitted or top-dose-only effect, or another doubt; inactive = no such curve, though single readings can be large; an effect the other way counts as inactive or inconclusive.

Here are results for 28 compounds from PubChem BioAssay (NCATS).

Cellular tumor antigen p53 (Homo sapiens), sequence (P04637 whole entry, looked up): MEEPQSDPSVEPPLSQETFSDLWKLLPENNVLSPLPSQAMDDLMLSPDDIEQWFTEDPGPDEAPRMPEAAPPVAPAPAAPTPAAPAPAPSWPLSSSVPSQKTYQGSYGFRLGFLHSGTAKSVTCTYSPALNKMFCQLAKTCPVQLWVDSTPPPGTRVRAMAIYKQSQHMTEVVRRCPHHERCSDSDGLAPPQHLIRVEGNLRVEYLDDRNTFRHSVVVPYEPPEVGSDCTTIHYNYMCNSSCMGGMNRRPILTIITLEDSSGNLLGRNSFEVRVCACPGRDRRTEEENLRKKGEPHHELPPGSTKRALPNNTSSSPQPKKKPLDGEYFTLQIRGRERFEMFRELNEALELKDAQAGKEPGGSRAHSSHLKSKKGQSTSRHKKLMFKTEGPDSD

As to `O=C(/C=C/c1ccccc1O)O[C@@H]1O[C@H](CO)[C@@H](O)[C@H](O)[C@H]1O`, the activation in assay [1] was 0%. Further, in assay [2], the Potency entry was “inactive”.

With `COc1cc(C(CO)C(OC2OC(CO)C(O)C(O)C2O)c2ccc(O)c(OC)c2)ccc1O` (stereo unspecified), in assay [1], the activation is 20.5%. Also, the Potency result in assay [2] was “inactive”.

Turning to `C/C=C/C1=CC2=C(CO1)C(=O)[C@](C)(O)[C@H](OC(=O)c1c(O)cc(OC)c(O)c1C)C2`, the activation in assay [1] was 3.82%. Moreover, the Potency entry in assay [2] is “inactive”.

Take `OC[C@H]1O[C@@H](OCc2ccccc2)[C@H](O)[C@@H](O)[C@@H]1O`: the activation in assay [1] was -9.16%. Besides, the Potency entry in assay [2] was “inactive”.

`C/C=C1/CC2C(=O)Nc3cc(O)c(OC)cc3C(=O)N2C1` (stereo unspecified): in assay [1], the activation is -3.57%. In addition, the Potency entry in assay [2] is “inactive”.

For the compound `C=C1CC2OC(=O)C(=C)C2C(O)/C=C(\C)CCC1O` (stereo unspecified), the Potency in assay [1] is 26.9 µM (active). In addition, in assay [2], the Potency entry was “inactive”.

With `COC(=O)c1c(CC=C(C)C)c(OC2OC(CO)C(O)C(O)C2O)c2ccccc2c1OC1OC(CO)C(O)C(O)C1O` (stereo unspecified), in assay [1], the activation was 20.6%. In assay [2], the Potency result is “inactive”.

Consider `CC(CCc1ccc(O)cc1)O[C@@H]1O[C@H](CO[C@@H]2OC(CO)[C@H](O)[C@H]2O)[C@@H](O)[C@H](O)[C@H]1O` (stereo partly specified), for which the activation in assay [1] is -13.7%. For the same compound, in assay [2], the Potency entry was “inactive”.

Take `COC(=O)C1=CO[C@@H](O[C@@H]2O[C@H](CO)[C@@H](O)[C@H](O)[C@H]2O)[C@@H]2C(CO)=CC[C@H]12`: in assay [1], the activation is 0%. Besides, in assay [2], the Potency entry is “inactive”.

For `O=C(O[C@H]1[C@H](Oc2ccc(O)cc2CO)O[C@H](CO)[C@@H](O)[C@@H]1O)c1ccccc1`, the activation in assay [1] was -10.7%. In assay [2], the Potency entry was “inactive”.

As to `COC(=O)C1=COC(O[C@@H]2O[C@H](CO)[C@@H](O)[C@H](O)[C@H]2O)C2C(C)C(=O)CC12` (stereo partly specified), in assay [1], the activation is -1.53%. In addition, the Potency result in assay [2] is “inactive”.

Regarding `COc1cc(/C=C/C(=O)OC(C)(C)C(OC2OC(CO)C(O)C(O)C2O)C(=O)OCc2ccc(OC3OC(CO)C(O)C(O)C3O)cc2)ccc1O` (stereo unspecified), the activation in assay [1] was 13.7%. Further, the Potency result in assay [2] was “inactive”.

Consider `C/C=C1/[C@H](O[C@@H]2O[C@H](CO)[C@@H](O)[C@H](O)[C@H]2O)OC=C(C(=O)OC)[C@H]1CC(=O)OCCc1ccc(OC(=O)C[C@@H]2C(C(=O)OC)=CO[C@@H](O[C@@H]3O[C@H](CO)[C@@H](O)[C@H](O)[C@H]3O)/C2=C/C)cc1`, for which the activation in assay [1] is -7.14%. In addition, the Potency result in assay [2] was “inactive”.

`C=C1CCC2[C@](C)(CO)CCC[C@@]2(C)[C@@H]1CCC1=CCOC1=O` (stereo partly specified): the activation in assay [1] is -7.14%. In assay [2], the Potency result was “inactive”.

`COc1ccc(/C=C/C(=O)N2CCCC2)cc1`: the activation in assay [1] is 2.68%. For the same compound, the Potency entry in assay [2] is “inactive”.

Turning to `COc1ccc(C)c2sc(NC(=O)c3ccncc3)nc12`, the activation in assay [1] was -15.7%. Also, the Potency entry in assay [2] is “inactive”.

In the case of `CC(/C=C/C1(O)C(C)CC(O)CC1(C)C)OC1OC(CO)C(O)C(O)C1O` (stereo unspecified), the activation in assay [1] is -12.2%. Also, in assay [2], the Potency entry is “inactive”.

Take `C(#Cc1nc2ncccc2nc1OCCN1CCCC1)c1ccccc1`: the Potency in assay [1] was 6.75 µM (active). Besides, the Potency result in assay [2] is “inactive”.

`COc1cc(Nc2ccc([N+](=O)[O-])cc2C(=O)O)cc2ccccc12`: the activation in assay [1] was -11.9%. Also, the Potency result in assay [2] is “inactive”.

As to `CC(C/C=C/C(C)(C)O)C1CCC(C)(O)C(O)C1` (stereo unspecified), the activation in assay [1] was -11.5%. Besides, in assay [2], the Potency result was “inactive”.

As to `N#CC(CCCN1CCN(/N=C/c2cccnc2)CC1)(c1ccccc1)c1ccccc1`, the activation in assay [1] is -7.16%. In addition, the Potency entry in assay [2] is “inactive”.

With `COc1cc(C2Oc3c(OC)cc(/C=C/C(=O)OC4CC(O)(C(=O)O)CC(O)C4O)cc3C2CO)ccc1O` (stereo unspecified), the activation in assay [1] is -32.8%. Moreover, in assay [2], the Potency result is “inactive”.

Regarding `C=CCC1=C[C@]2(OC)[C@H](C)[C@@H](c3ccc(OC)c(OC)c3)O[C@]2(OC)CC1=O`, the activation in assay [1] is -3.57%. For the same compound, the Potency result in assay [2] was “inactive”.

As to `COc1cc(/C=C/CO[C@@H]2O[C@H](CO)[C@@H](O)[C@H](O)[C@H]2O)cc(OC)c1O[C@@H]1O[C@H](CO)[C@@H](O)[C@H](O)[C@H]1O`, the activation in assay [1] is 0.893%. Besides, the Potency result in assay [2] was “inactive”.

Regarding `O=C(O[C@H]1[C@@H]2C=CO[C@@H](O[C@@H]3O[C@H](CO)[C@@H](O)[C@H](O)[C@H]3O)[C@@H]2[C@@]2(CO)O[C@@H]12)c1ccc(O)c(O)c1`, in assay [1], the activation is -2.68%. For the same compound, the Potency entry in assay [2] was “inactive”.

On to `CC1=CC2C(CC1OC1OC(CO)C(O)C(O)C1O)C(C)CC(=O)C2C(C)C` (stereo unspecified), for which the activation in assay [1] is 4.58%. Besides, the Potency result in assay [2] is “inactive”.

For the compound `COC(=O)C1=COC(O[C@@H]2O[C@H](CO[C@@H]3O[C@H](COC(=O)/C=C\c4ccc(O)cc4)[C@@H](O)[C@H](O)[C@H]3O)[C@@H](O)[C@H](O)[C@H]2O)C2C(CO)=CCC12` (stereo partly specified), in assay [1], the activation was 33%. Besides, the Potency result in assay [2] was “inactive”.

On to `COc1cc([C@H]2OC[C@]3(OC(C)=O)[C@@H](c4ccc(O[C@@H]5O[C@H](CO)[C@@H](O)[C@H](O)[C@H]5O)c(OC)c4)OC[C@H]23)ccc1O`, for which the activation in assay [1] was -3.82%. In addition, in assay [2], the Potency result was “inactive”.
